Assay results reported in the supplement of paper PMC3545927.
The list shows a part of the results. No count for the full screen is at hand.

Target: furin, P09958
Test: furin cleavage Z-score vs untreated control; higher = more cleavage, active = 3.5 or more, inactive = 1 or less, 8 variable residues between constant flanks
Description: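 Multiplexed peptide-cDNA fusion cleavage assay. 8-mer variable peptides flanked by constant Cys-Ala (N-term) and Ala-Gly-Asn-Ala-Ser-Ala-Ser-Ala (C-term) and conjugated to a cDNA oligonucleotide were bead-immobilised via the N-terminus. They were treated with purified furin at a 1:10 enzyme:substrate ratio in 50 mM HEPES pH 7.5, 1 mM CaCl2, 100 mM NaCl for 7.5, 15 or 30 min. Released cDNA was counted by next-generation sequencing, and log counts versus no-furin controls were lowess-adjusted and converted to robust Z-scores.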

furin, P09958, sequence (P09958 whole entry): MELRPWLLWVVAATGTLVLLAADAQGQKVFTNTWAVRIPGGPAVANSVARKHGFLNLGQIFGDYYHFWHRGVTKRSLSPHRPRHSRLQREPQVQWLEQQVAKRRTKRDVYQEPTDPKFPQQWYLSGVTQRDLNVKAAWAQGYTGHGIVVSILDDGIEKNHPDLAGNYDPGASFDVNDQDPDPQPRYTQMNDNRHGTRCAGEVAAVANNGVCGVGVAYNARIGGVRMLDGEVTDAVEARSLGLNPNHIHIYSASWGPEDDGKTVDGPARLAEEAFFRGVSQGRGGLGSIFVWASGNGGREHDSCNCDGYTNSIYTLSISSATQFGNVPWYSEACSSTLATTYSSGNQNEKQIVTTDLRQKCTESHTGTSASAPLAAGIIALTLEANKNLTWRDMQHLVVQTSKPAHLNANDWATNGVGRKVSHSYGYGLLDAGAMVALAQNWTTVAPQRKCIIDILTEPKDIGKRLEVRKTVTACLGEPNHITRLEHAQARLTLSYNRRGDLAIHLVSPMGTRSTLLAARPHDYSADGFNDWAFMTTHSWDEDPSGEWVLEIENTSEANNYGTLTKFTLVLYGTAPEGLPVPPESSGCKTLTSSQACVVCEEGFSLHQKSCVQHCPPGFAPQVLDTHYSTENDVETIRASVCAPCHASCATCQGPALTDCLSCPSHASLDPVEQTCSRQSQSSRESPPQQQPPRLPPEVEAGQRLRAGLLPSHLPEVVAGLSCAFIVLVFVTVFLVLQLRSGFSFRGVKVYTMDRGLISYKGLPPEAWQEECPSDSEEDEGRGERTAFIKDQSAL

Sequence | furin cleavage Z-score (7.5 min) | furin cleavage Z-score (15 min) | furin cleavage Z-score (30 min)
CAVVCCSMSWAGNASASA [HC2088] | -0.556 (inactive) | 1.09 | 0.406 (inactive)
CARCHARKAVAGNASASA [HC1425] | 0.121 (inactive) | 0.298 (inactive) | -0.417 (inactive)
CACTPCSGSWAGNASASA [HC1840] | -0.759 (inactive) | -0.736 (inactive) | -0.368 (inactive)
CAYPWPLYGNAGNASASA [HC201] | -0.792 (inactive) | 1.01 | -0.667 (inactive)
CASKSRVSRLAGNASASA [FS-1488] | 3.43 | 1.78 | 3.65 (active)
CAPALRSARSAGNASASA [FS-66] | 0.638 (inactive) | 1.37 | 1.27
CARLWRKSRSAGNASASA [FS-189] | 9.72 (active) | 8.99 (active) | 8.13 (active)
CASKSRSARSAGNASASA [FS-500] | 10.3 (active) | 8.51 (active) | 6.45 (active)
CASAHRQPRLAGNASASA [FS-144] | 0.7 (inactive) | 0.218 (inactive) | 0.636 (inactive)
CAYGSRHIRLAGNASASA [FS-1107] | 0.267 (inactive) | 1.21 | 2.07
CALNARYSRSAGNASASA [FS-52] | 8.29 (active) | 10.6 (active) | 9.13 (active)
CASVASSSASAGNASASA [HC1259] | -0.54 (inactive) | 0.0424 (inactive) | -0.501 (inactive)
CAMEECSEHLAGNASASA [HC1732] | 0.304 (inactive) | -1.16 (inactive) | 0.588 (inactive)
CAAVPCHRPSAGNASASA [HC2303] | 0.31 (inactive) | -0.11 (inactive) | 0.292 (inactive)
CALGKVIDTLAGNASASA [HC220] | -0.0125 (inactive) | 0.316 (inactive) | -0.584 (inactive)
CATTKCSGSWAGNASASA [HC1874] | -0.691 (inactive) | -0.337 (inactive) | -0.205 (inactive)
CANKSRESRPAGNASASA [FS-1469] | -0.557 (inactive) | -0.538 (inactive) | -0.178 (inactive)
CATLSRSSRSAGNASASA [FS-1292] | 6.97 (active) | 8.07 (active) | 7.37 (active)
CASGSRSSRSAGNASASA [FS-1409] | 0.457 (inactive) | 1.76 | 2.85
CASKSRSSRSAGNASASA [FS-501] | 8.19 (active) | 9.38 (active) | 7.93 (active)
CANKSRSSRSAGNASASA [FS-180] | 8.13 (active) | 8.25 (active) | 6.67 (active)
CAPRTCRNMWAGNASASA [HC1185] | -0.106 (inactive) | 1.74 | 0.874 (inactive)
CAMEEDSQHLAGNASASA [HC12] | 1.39 | -0.675 (inactive) | -1.53 (inactive)
CADLLVGSATAGNASASA [HC292] | -0.794 (inactive) | -0.376 (inactive) | -2.04 (inactive)
CAEVPCHRISAGNASASA [HC2384] | -0.484 (inactive) | 0.399 (inactive) | 0.761 (inactive)
CASLGRAKRAAGNASASA [FS-1569] | 5.19 (active) | 5.19 (active) | 3.67 (active)
CAKHQRAKRAAGNASASA [FS-1130] | 5.65 (active) | 4.42 (active) | 4.22 (active)
CARDQRSVLAAGNASASA [FS-2206] | -0.0379 (inactive) | -0.365 (inactive) | 2.37
CASWGRVWRAAGNASASA [FS-1420] | 0.424 (inactive) | -1.01 (inactive) | 0.706 (inactive)
